Our source for the growth inhibition values is PubChem BioAssay (NCI).

Each structure is given as a SMILES string. About 79,000 compounds went through this panel and 15% of them were active in at least one assay; those are over-represented in the sample as a whole. Calls of active or inactive are those of the source. Rule as the data show it: active = growth inhibition above about 70%; inactive = the rest.

The nature of the first assay: NCI Yeast Anticancer Drug Screen. Data for the sgs1 mgt1 strain (AID 161).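 Also: 0% = growth of cultures given vehicle only.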 The following applies: S. cerevisiae sgs1 mgt1 strain, at 50.0 µM, stronger effect = higher value. The essentials:
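Read-out: growth inhibition vs vehicle controls. Cells: mutant yeast strain deficient in DNA damage repair.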
On to `CN(C)CC(CN(C)C)C(=O)/C=C/c1ccc(Cl)cc1Cl`, for which the growth inhibition was 48.7% (inactive). On the same count and under the same terms, in the case of `c1ccc2c(c1)ccn2CCc1c[nH]c2ccccc12` it was 57.9% (inactive); in that of `Cc1ccccc1NC(=O)c1c(C)oc2c1C(=O)c1ccccc1C2=O`, 71% (active); in that of `COc1ccc2nc3cccc([N+](=O)[O-])c3c(NCCNCCO)c2c1`, 78.2% (active).

For `CCC(OC(C)=O)C1CC(C(C)C)CCC1C` (centres undefined), the growth inhibition was 21.8% (inactive). Still for that read-out and setting: next, `O=S(=O)(c1cccc(C(F)(F)F)c1)N1c2ccccc2-n2cccc2C1c1cccnc1` (centres undefined): 96.8% (active). With `c1ccc(-c2cc(C3CO3)c3ccccc3n2)cc1` (centres undefined), the growth inhibition is 95.5% (active). With `COc1ccc(/C=C2\SC(=S)N(/C=C3\C(=O)N(c4ccccc4)N=C3C)C2=O)cc1OC`, the growth inhibition was 79.2% (active). Still for that read-out and setting: in the case of `CC1C(c2ccccc2)SC(=N)N1C` (centres undefined) it was -5.35% (inactive). Same read-out and setting: in the case of `CC(/C=C/c1ccc([N+](=O)[O-])o1)=N/N1CC(CN2CCOCC2)OC1=O` (centres undefined) it was 91.3% (active); in that of `C=CC(C)(C)N1C(=O)C(C(C)=O)=C(O)C1Cc1c[nH]c2ccccc12` (centres undefined), 52.8% (inactive); in that of `O=C1c2cccc3cccc(c23)C(=O)N1CCNCCN1C(=O)c2cccc3cccc(c23)C1=O`, 15.5% (inactive). Same read-out and setting: in the case of `Cc1ccc([N+](=O)[O-])c2c(NCCC[N+](C)(C)[O-])c3ccccc3nc12` it was 56.8% (inactive); in that of `COC(=O)C(Cc1c[nH]c2ccccc12)N1CN(C)c2ccccc2C1=O` (centres undefined), 97.8% (active); in that of `O=C(/N=N/C(=O)Oc1ccccc1)Oc1ccccc1`, 48.6% (inactive). Regarding `COc1cc([C@@H]2c3cc4c(cc3[C@@H](NC(=O)NO)[C@H]3COC(=O)[C@H]23)OCO4)cc(OC)c1O`, the growth inhibition was -3.9% (inactive). On the same count and under the same terms, next, `CC(C)OC(=O)NNc1cccc(Cl)c1`: 96.8% (active); `CCC(=O)C1=C(O)c2cc(OC)ccc2CC1C(=O)OC` (centres undefined): 24% (inactive); `O=S(=O)(NC1CCCC(c2ccccc2)C1)c1ccccc1` (centres undefined): 19.4% (inactive). On the same count and under the same terms, in the case of `COc1ccc2nc3cccc([N+](=O)[O-])c3c(NCCCCCC(=O)O)c2c1` it was 82.7% (active); in that of `CCO/C=C1\SC(=S)N(c2ccc(OCC)cc2)C1=O`, 33.5% (inactive).

In the case of `COc1cc(OC)c(CSCC(NC(=O)OCC2c3ccccc3-c3ccccc32)C(=O)O)c(OC)c1` (centres undefined), the growth inhibition is 99% (active).

Turning to `COC(=O)c1ccccc1N=NNc1cccc(SC)c1`, the growth inhibition is 88.8% (active). On the same count and under the same terms, next, `CC1=NN(C(=O)c2ccccc2O)C(=O)/C1=C/c1ccco1`: 87.3% (active); `COc1ccccc1NC(=O)c1ccc(Cl)cc1`: 20.8% (inactive); `N#CC1OB(O)c2ccccc21` (centres undefined): 27.1% (inactive). The same measure, in the same setting: next, `O=C(NCCNCCNC(=O)c1cc(-c2ccccc2)nc2ccccc12)c1cc(-c2ccccc2)nc2ccccc12`: 21.6% (inactive); `CCOP(=O)(OCC)/C(C#N)=C/c1cccc(Oc2ccccc2)c1`: 91.2% (active).

The next assay can be described thus: NCI Yeast Anticancer Drug Screen. Data for the CLN2oe strain (AID 163).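 Also: 0% = growth of vehicle-only control cultures.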 The following applies: S. cerevisiae CLN2oe strain, at 1.2 µM, stronger effect = higher value. The essentials:
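Strain altered in cell-cycle control, incubated with compound; growth compared to solvent-treated controls.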
As for `c1ccc2c(c1)ccn2CCc1c[nH]c2ccccc12`, the growth inhibition was 7% (inactive). `CC(C)OC(=O)NNc1c(Cl)cc(Cl)cc1Cl`: the growth inhibition was 1% (inactive). The same measure, in the same setting: next, `COc1ccc2nc3cccc([N+](=O)[O-])c3c(NCCNCCO)c2c1`: -5% (inactive); `COc1ccc2c(c1)CCCC(Br)C2=O` (centres undefined): 1% (inactive). On the same count and under the same terms, in the case of `O=S(=O)(c1cccc(C(F)(F)F)c1)N1c2ccccc2-n2cccc2C1c1cccnc1` (centres undefined) it was -16% (inactive). Still for that read-out and setting: in the case of `CC1=CC(=C(c2ccc(N)c(C)c2)c2ccc(N)c(C)c2)C=CC1=N` it was 19% (inactive); in that of `CC(/C=C/c1ccc([N+](=O)[O-])o1)=N/N1CC(CN2CCOCC2)OC1=O` (centres undefined), -9% (inactive); in that of `C=CC(C)(C)N1C(=O)C(C(C)=O)=C(O)C1Cc1c[nH]c2ccccc12` (centres undefined), -5% (inactive). Regarding `Cc1ccc([N+](=O)[O-])c2c(NCCC[N+](C)(C)[O-])c3ccccc3nc12`, the growth inhibition is -16% (inactive). As to `COc1cc([C@@H]2c3cc4c(cc3[C@@H](NC(=O)NO)[C@H]3COC(=O)[C@H]23)OCO4)cc(OC)c1O`, the growth inhibition is -2% (inactive). On the same count and under the same terms, next, `CC1(C)CC(=O)C(/C=N/c2nc(-c3ccc(Br)cc3)cs2)=C(O)C1`: 1% (inactive); `CCOC(=O)/C(=C/c1cccc(Cl)c1)N(CC)CC`: 8% (inactive); `CC(C)OC(=O)NNc1cccc(Cl)c1`: -7% (inactive). Same read-out and setting: in the case of `CCC(=O)C1=C(O)c2cc(OC)ccc2CC1C(=O)OC` (centres undefined) it was -7% (inactive). Same read-out and setting: in the case of `COc1cc(OC)c(CSCC(NC(=O)OCC2c3ccccc3-c3ccccc32)C(=O)O)c(OC)c1` (centres undefined) it was 0% (inactive); in that of `CC(C)=CCC/C(C)=C/CN1C(=O)C=CC1=O`, -13% (inactive). For `O=C1CSC(c2ccccc2)N1c1ccc(-c2ccc(-n3c(-c4ccccc4)nc4ccccc4c3=O)cc2)cc1` (centres undefined), the growth inhibition was 5% (inactive).

Turning to `O=C(NCCNCCNC(=O)c1cc(-c2ccccc2)nc2ccccc12)c1cc(-c2ccccc2)nc2ccccc12`, the growth inhibition is -2% (inactive).

The same assay, now with this note: S. cerevisiae CLN2oe strain, at 3.7 µM, stronger effect = higher value.
As to `c1ccc2c(c1)ccn2CCc1c[nH]c2ccccc12`, the growth inhibition is 21% (inactive). With `CC(C)OC(=O)NNc1c(Cl)cc(Cl)cc1Cl`, the growth inhibition is 5% (inactive). Same read-out and setting: next, `COc1ccc2nc3cccc([N+](=O)[O-])c3c(NCCNCCO)c2c1`: -8% (inactive); `COc1ccc2c(c1)CCCC(Br)C2=O` (centres undefined): 11% (inactive); `O=S(=O)(c1cccc(C(F)(F)F)c1)N1c2ccccc2-n2cccc2C1c1cccnc1` (centres undefined): -19% (inactive). On the same count and under the same terms, in the case of `CC1=CC(=C(c2ccc(N)c(C)c2)c2ccc(N)c(C)c2)C=CC1=N` it was 36% (inactive). The same measure, in the same setting: next, `CC(/C=C/c1ccc([N+](=O)[O-])o1)=N/N1CC(CN2CCOCC2)OC1=O` (centres undefined): -9% (inactive). As to `C=CC(C)(C)N1C(=O)C(C(C)=O)=C(O)C1Cc1c[nH]c2ccccc12` (centres undefined), the growth inhibition was -12% (inactive).

In the case of `Cc1ccc([N+](=O)[O-])c2c(NCCC[N+](C)(C)[O-])c3ccccc3nc12`, the growth inhibition is -9% (inactive).

Turning to `COc1cc([C@@H]2c3cc4c(cc3[C@@H](NC(=O)NO)[C@H]3COC(=O)[C@H]23)OCO4)cc(OC)c1O`, the growth inhibition is -7% (inactive). As for `CC1(C)CC(=O)C(/C=N/c2nc(-c3ccc(Br)cc3)cs2)=C(O)C1`, the growth inhibition was 7% (inactive). Still for that read-out and setting: next, `CCOC(=O)/C(=C/c1cccc(Cl)c1)N(CC)CC`: -9% (inactive); `CC(C)OC(=O)NNc1cccc(Cl)c1`: -6% (inactive); `CCC(=O)C1=C(O)c2cc(OC)ccc2CC1C(=O)OC` (centres undefined): -8% (inactive). For `COc1cc(OC)c(CSCC(NC(=O)OCC2c3ccccc3-c3ccccc32)C(=O)O)c(OC)c1` (centres undefined), the growth inhibition is 13% (inactive). On to `CC(C)=CCC/C(C)=C/CN1C(=O)C=CC1=O`, for which the growth inhibition was 5% (inactive). In the case of `O=C1CSC(c2ccccc2)N1c1ccc(-c2ccc(-n3c(-c4ccccc4)nc4ccccc4c3=O)cc2)cc1` (centres undefined), the growth inhibition was 3% (inactive). On the same count and under the same terms, in the case of `O=C(NCCNCCNC(=O)c1cc(-c2ccccc2)nc2ccccc12)c1cc(-c2ccccc2)nc2ccccc12` it was -2% (inactive).
